Reference: PubChem BioAssay

Molecular target: NADPH oxidase 2 (Homo sapiens) (UniProt P04839)
Test: compounds shifting NOX2 Amplex Red fluorescence – cell-based, HEK293-NOX2, PMA-stimulated, NOX inhibitor project, primary screen (AID 1159); note: test concentration not given here
Conditions: 45 min, higher = more signal, called active from +8 up or from −8 down

Chain of NADPH oxidase 2 (Homo sapiens) (P04839 whole entry, looked up): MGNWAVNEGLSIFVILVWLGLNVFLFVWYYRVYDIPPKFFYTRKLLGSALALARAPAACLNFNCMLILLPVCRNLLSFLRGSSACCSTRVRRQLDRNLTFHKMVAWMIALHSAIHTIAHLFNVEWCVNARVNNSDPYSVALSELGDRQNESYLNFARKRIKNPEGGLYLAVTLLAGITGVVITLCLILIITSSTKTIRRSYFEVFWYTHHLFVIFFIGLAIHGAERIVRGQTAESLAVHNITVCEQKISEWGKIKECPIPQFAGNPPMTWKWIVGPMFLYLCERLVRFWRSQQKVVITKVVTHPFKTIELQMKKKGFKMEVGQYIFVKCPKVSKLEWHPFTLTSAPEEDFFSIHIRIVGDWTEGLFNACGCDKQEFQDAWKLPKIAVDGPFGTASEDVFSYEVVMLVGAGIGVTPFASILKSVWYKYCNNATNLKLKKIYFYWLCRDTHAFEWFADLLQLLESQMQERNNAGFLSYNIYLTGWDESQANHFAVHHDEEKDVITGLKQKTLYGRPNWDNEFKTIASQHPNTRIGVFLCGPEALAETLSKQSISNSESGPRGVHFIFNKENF

z-score, inactive:
[N-]=[N+]=Nc1ccccc1C[C@@]1(C(=O)NCC(O)CO)N=C(c2ccc(OCCCO)cc2)O[C@@H]1c1ccccc1 (some centres undefined) 2.51
C=C(CCCC)/C(=C/C[C@H](OC(=O)c1ccncc1)c1cccc(OCCO)c1)c1cnc2ccccc2c1 -0.777
COCCOC(=O)N1C(=O)[C@@]2(c3cc(C#Cc4ccc(OC)cc4)ccc31)[C@H](c1ccc(OCCO)cc1)N1[C@H](c3ccccc3)[C@H](c3ccccc3)OC(=O)[C@H]1[C@@H]2C(=O)NC[C@H](O)c1ccccc1 1.27
CCOC(=O)C1=CC[C@@H](c2ccc(OC)cc2)N(S(=O)(=O)c2ccc(C)cc2)[C@H]1c1ccc(C)cc1 0.864
COCCOC(=O)N1C(=O)[C@@]2(c3cc(C#CCCO)ccc31)[C@H](c1ccc(OCCO)cc1)N1[C@H](c3ccccc3)[C@H](c3ccccc3)OC(=O)[C@H]1[C@@H]2C(=O)N1CCCCCCC1 1.5
COC(=O)[C@@]1(Cc2ccc(F)cc2)[C@H]2c3cc(C(=O)N4CCCC4)n(Cc4cc(F)cc5c4OCOC5)c3C[C@H]2CN1C(=O)c1ccccc1 -0.332
C=C(CCCC)/C(=C/C[C@H](OC(=O)c1ccncc1)c1ccc(OCCO)cc1)c1cnc2ccccc2c1 -0.0888
C=CCOC(=O)[C@@H]1[C@H]2C(=O)O[C@H](c3ccccc3)[C@H](c3ccccc3)N2[C@H](c2ccc(OCCOC(=O)[C@H]3C[C@H]4C(=O)N5CCC[C@H]5C(=O)N4[C@H]3c3cccc(OCCO)c3)cc2)[C@@]12C(=O)Nc1ccc(I)cc12 0.929
COc1ccc([Si](C)(C)[C@H]2[C@H](CC(=O)N3Cc4ccccc4C[C@H]3CO)O[C@@]3(C(=O)N(C)c4c(Br)cc(C)cc43)[C@@H]2C)cc1 0.0544
CCCC[C@H]1OB(O)C[C@H]2C1=C(COc1ccccc1)C[C@H]1C(=O)C=CC(=O)[C@H]12 -0.429
COCCOC(=O)N1C(=O)[C@@]2(c3cc(C#CCC(C(=O)OC)C(=O)OC)ccc31)[C@H](C(=O)Nc1nc3ccccc3s1)[C@H]1C(=O)O[C@H](c3ccccc3)[C@H](c3ccccc3)N1[C@@H]2c1ccc(O)cc1 1.59
COC(=O)[C@@]1(Cc2ccc(OC)cc2)[C@H]2c3cc(C(=O)N4CCCC4)n(Cc4ccc(Cl)c(C(F)(F)F)c4)c3C[C@H]2CN1C(=O)c1ccccc1 0.449
Cc1ccc(F)cc1S(=O)(=O)N[C@H]1CCN(Cc2ccc(OC(C)C)cc2)C1 -1.11
COCCOC(=O)N1C(=O)[C@@]2(c3cc(C#CCNC(N)=O)ccc31)[C@H](C(=O)Nc1nc3ccccc3s1)[C@H]1C(=O)O[C@H](c3ccccc3)[C@H](c3ccccc3)N1[C@@H]2c1ccccc1OCCO 1.41
CCCCC(O)C1C=CC2C(=O)N(c3ccccc3)C(=O)C2N1Nc1ccc([N+](=O)[O-])cc1 (centres undefined) -1.08
CCCN1C(=O)[C@@]2(c3ccc([N+](=O)[O-])cc3)CC(=O)N(CC34CC5CC(CC(C5)C3)C4)[C@@H]2c2ccc(CO)cc21 0.658
O=C1C=C(c2ccccc2)C(=O)C2=C1CC([C@H]1Oc3ccccc3S(=O)(=O)N3CCC[C@@H]13)=CC2 -0.368
O=C1[C@H]2C=C(I)[C@H](C[C@@H]2OCCCCCCO)[C@@]12CO2 -0.212
N#Cc1ccc(-c2cccc(=O)o2)cc1 0.191
N#Cc1ccc(NN2C(C(O)C3CC=CCC3)C=CC3C(=O)N(c4ccccc4)C(=O)C32)cc1 (centres undefined) -1.21
COC(=O)C(CC#Cc1ccc2c(c1)[C@]1(C(=O)N2)[C@H](c2ccc(OCCO)cc2)N2[C@H](c3ccccc3)[C@H](c3ccccc3)OC(=O)[C@H]2[C@@H]1C(=O)N1CCCCCCC1)C(=O)OC 0.783
COCCOC(=O)N1C(=O)[C@@]2(c3ccccc31)[C@H](c1ccc(O)cc1)N1[C@H](c3ccccc3)[C@H](c3ccccc3)OC(=O)[C@H]1[C@@H]2C(=O)N1CCCCCCC1 0.54
COc1ccc(C(O)C2C=CC3C(=O)N(c4ccccc4)C(=O)C3N2Nc2ccc([N+](=O)[O-])cc2)c2ccccc12 (centres undefined) -0.273
O=C1c2ccccc2[C@@]2(Cc3ccccc3N(Cc3ccccc3)C2=O)[C@H](c2ccc(CO)cc2)N1Cc1ccccc1Cl -0.534
